The values below come from PubChem BioAssay (EPA / NIEHS).

The term AC50 denotes the concentration giving half of the maximal activity seen.

The target of assay [1] is Nucleoli Translocation, AR (gene 367) (UniProt P10275). In words: UPITT_HCI_U2OS_AR_TIF2_Nucleoli_Antagonist: University of Pittsburgh U2OS Androgen Receptor-Transcriptional Intermediary Factor 2 (AR-TIF2) Antagonism High Content Imaging Assay for Nucleoli Translocation (AID 2283997; active = hit-call score of the fitted dose curve at least 0.9, where 1 is the maximum). The essentials:
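Measured quantity was AR-RFP fluorescence localized to nucleoli in engineered U2OS cells also bearing TIF2-GFP, acquired on automated high-content imagers. Primary testing used 20 uM compound; actives were confirmed in triplicate wells.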

The target is the same in assay [2]. Briefly: UPITT_HCI_U2OS_AR_TIF2_Nucleoli_Agonist: University of Pittsburgh U2OS Androgen Receptor-Transcriptional Intermediary Factor 2 (AR-TIF2) Agonism High Content Imaging Assay for Nucleoli Translocation (AID 2283998; active = hit-call score of the fitted dose curve at least 0.9, where 1 is the maximum). A digest of the protocol:
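Nucleolar translocation of AR-RFP, with TIF2-GFP coexpressed in human osteosarcoma U2OS, imaged by high-content fluorescence. Compounds tested singly at 20 uM final, confirmed in triplicate, then titrated 0.195–50 uM final; gain-of-signal relative to DMSO.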

In assay [3] the target is Ratio of Nucleoli Translocation and Cytoplasm, AR (gene 367) (UniProt P10275). In words: UPITT_HCI_U2OS_AR_TIF2_Nucleoli_Cytoplasm_Ratio_Antagonist: University of Pittsburgh U2OS Androgen Receptor-Transcriptional Intermediary Factor 2 (AR-TIF2) Antagonism High Content Imaging Assay for Ratio of Nucleoli Translocation and Cytoplasm (AID 2283999; active = hit-call score of the fitted dose curve at least 0.9, where 1 is the maximum;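 note: antagonists lower the DHT-driven ratio of nucleolar to cytoplasmic red signal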). A digest of the protocol: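 Human osteosarcoma U2OS line, AR fused to RFP, coactivator TIF2 fused to GFP. Cpds 20 uM final, 0.2% DMSO (screen); 0.195–50 uM final, 0.5% DMSO (CRC). Endpoint: nucleoli/cytoplasm red signal ratio, DHT as baseline, loss-of-signal antagonist mode.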
Ratio of Nucleoli Translocation and Cytoplasm, AR (gene 367), sequence (P10275 whole entry, looked up, the tested form may be a part): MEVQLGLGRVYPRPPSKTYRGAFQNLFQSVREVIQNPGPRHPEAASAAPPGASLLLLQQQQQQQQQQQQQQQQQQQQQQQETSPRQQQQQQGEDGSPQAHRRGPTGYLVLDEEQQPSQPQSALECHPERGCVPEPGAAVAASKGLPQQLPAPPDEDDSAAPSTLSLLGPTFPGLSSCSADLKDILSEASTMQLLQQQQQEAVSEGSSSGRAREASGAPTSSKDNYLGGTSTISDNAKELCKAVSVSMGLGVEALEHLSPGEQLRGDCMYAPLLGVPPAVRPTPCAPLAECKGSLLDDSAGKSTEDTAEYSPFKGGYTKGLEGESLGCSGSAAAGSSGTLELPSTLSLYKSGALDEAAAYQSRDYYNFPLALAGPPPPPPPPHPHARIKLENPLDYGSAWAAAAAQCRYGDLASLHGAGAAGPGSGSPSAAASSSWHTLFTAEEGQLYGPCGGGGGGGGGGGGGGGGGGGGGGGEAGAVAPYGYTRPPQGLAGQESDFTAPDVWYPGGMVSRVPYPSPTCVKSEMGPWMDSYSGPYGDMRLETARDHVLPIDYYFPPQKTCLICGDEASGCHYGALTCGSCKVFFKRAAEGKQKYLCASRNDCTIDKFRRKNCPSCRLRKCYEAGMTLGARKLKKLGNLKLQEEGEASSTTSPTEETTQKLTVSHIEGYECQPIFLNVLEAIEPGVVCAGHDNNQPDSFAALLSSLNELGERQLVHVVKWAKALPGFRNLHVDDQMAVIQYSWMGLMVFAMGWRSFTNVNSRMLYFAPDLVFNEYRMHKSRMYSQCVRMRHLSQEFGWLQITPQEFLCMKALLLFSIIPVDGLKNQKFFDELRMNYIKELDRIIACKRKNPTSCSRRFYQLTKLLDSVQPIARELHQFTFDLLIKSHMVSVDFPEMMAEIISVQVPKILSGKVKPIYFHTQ

For assay [4] the target is unchanged. Briefly: UPITT_HCI_U2OS_AR_TIF2_Nucleoli_Cytoplasm_Ratio_Agonist: University of Pittsburgh U2OS Androgen Receptor-Transcriptional Intermediary Factor 2 (AR-TIF2) Agonism High Content Imaging Assay for Ratio of Nucleoli Translocation and Cytoplasm (AID 2284000; active = hit-call score of the fitted dose curve at least 0.9, where 1 is the maximum;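 note: hits raise the red nucleolar to cytoplasm ratio above vehicle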). A digest of the protocol:
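Read-out first: nucleolar-to-cytoplasm ratio of red (AR-RFP) signal, quantified by high-content imaging in U2OS cells co-expressing TIF2-GFP. Activity is scored as signal increase over DMSO. Single-point screening used 20 uM final (0.2% DMSO).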

The nature of assay [5]: CCTE_Simmons_MITO_basal_resp_rate: CCTE's HepG2 Seahorse XF Respirometric Screening Assay at Basal Respiratory State, Simmons Lab (AID 2284001). As to conditions: actives raise or lower the signal. A digest of the protocol:
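HepG2 respirometry; 7-pt titration 125 nM–100 uM final; kinetic OCR at 6 min intervals for 72 min; n=3 biological, technical singles; DMSO baseline, gain or loss fit; fenpyroximate (decrease) and 2,4-DNP (increase) controls.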

Assay [6] can be described thus: CCTE_Simmons_MITO_max_resp_rate: CCTE's HepG2 Seahorse XF Respirometric Screening Assay at Maximal Respiratory State [uncoupled], Simmons Lab (AID 2284002). To be noted: actives raise or lower the signal. The essentials: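 Maximal (FCCP-uncoupled) respiration rate in HepG2, from Seahorse kinetic OCR over 72 min at 6 min cycles. Compounds at 125 nM–100 uM final, 7 points, three biological replicates; both directions fit relative to DMSO.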

Assay [7] is described as follows: CCTE_Simmons_MITO_inhib_resp_rate: CCTE's HepG2 Seahorse XF Respirometric Screening Assay at Inhibited Respiratory State [full ETC block], Simmons Lab (AID 2284006). To be noted: actives raise or lower the signal. The essentials: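 Compound injected onto HepG2 cells (125 nM–100 uM final, 7 points); FCCP then rotenone/antimycin A added. Oxygen consumption read every 6 min (3 min mix, 3 min measure) for 72 min. Inhibited-state OCR fitted against DMSO.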

Assay [8] can be described thus: CCTE_Simmons_MITO_viability: CellTiter-Glo Viability Assessment for CCTE's HepG2 Seahorse XF Respirometric Screening Assay [post-hoc], Simmons Lab (AID 2284007; active = hit-call score of the fitted dose curve at least 0.9, where 1 is the maximum;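 for AC50: cells exposed to chemical for 90 min before the ATP read; actives lower ATP signal relative to DMSO baseline meaning reduced viability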). A digest of the protocol:
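After the Seahorse oxygen-consumption sequence (basal, FCCP, rotenone/antimycin A; 72 min total), HepG2 viability was scored as ATP content by bioluminescence. Chemicals ran at seven concentrations up to 100 uM final for 90 min.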
(In general: In ATP-based viability assays light output follows the ATP content of the culture.)

Assay [9] is described as follows: CCTE_Harrill_HTTr_Viability_MCF7: CCTE's 6-hour Cell Viability Assessment for the High-Throughput Transcriptomics (HTTr) Platform, in MCF-7 cells cultured in DMEM + 10% fetal bovine serum, Harrill Lab (AID 2284010). The essentials:
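Cells were dosed with chemicals in an eight-point dilution series, imaged 6 hours later for propidium iodide uptake, and the endpoint was analyzed by bidirectional fitting against DMSO as negative control.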

Assay [10] can be described thus: CCTE_Harrill_HTTr_Apoptosis_MCF7: CCTE's 6-hour Apoptosis Assessment for the High-Throughput Transcriptomics (HTTr) Platform, in MCF-7 cells cultured in DMEM + 10% fetal bovine serum, Harrill Lab (AID 2284011). A digest of the protocol: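 High-content imaging of CellEvent Caspase 3/7 Green signal follows a six-hour exposure, with eight concentrations per chemical. MCF-7 cells grown in DMEM plus 10% fetal bovine serum; activity fitted in both directions against DMSO.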

Assay [11] in a line: CCTE_Shafer_MEA_acute_spike_number: CCTE's Neural Acute Assay for Total Number of Spikes, Shafer Lab (AID 2284008).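 For AC50: curve fitted for decrease in spike count so AC50 reflects inhibitors.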 The essentials:
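Total spike count from 40 min recordings before and during compound exposure (0.03-40 uM), given as per-well percent change. Cortical cultures from rat, DIV 13 or 15, 37 C; adaptive detection threshold 8x rms noise.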

Assay [12] in a line: CCTE_Shafer_MEA_acute_firing_rate_mean: CCTE's Neural Acute Assay for Mean Firing Rate, Shafer Lab (AID 2284009).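 Note: analyzed for loss of signal so actives lower firing rate relative to DMSO.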 The essentials:
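Percent change in well-mean firing rate was derived from extracellular spikes detected at 8x rms noise (300-5000 Hz band-pass) before and after a 40-min compound exposure. Cultures were primary rat cortical neurons, tested at 0.03-40 uM.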

Assay [13] can be described thus: CCTE_Harrill_HTTr_CellCount_MCF7: CCTE's Cell Proliferation Assessment for the High-Throughput Transcriptomics (HTTr) Platform, Harrill Lab (AID 2284012; active = hit-call score of the fitted dose curve at least 0.9, where 1 is the maximum;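 note: cells exposed to compound for six hours; intended direction is loss of nuclei count meaning fewer cells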). The essentials: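 Chemicals in eight-point dilution series are added to MCF-7 cells for six hours, nuclei are stained with Hoechst and imaged, and per-well nuclei counts are fitted in both directions relative to DMSO controls.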

A short description of assay [14]: CCTE_Shafer_MEA_acute_burst_number: CCTE's Neural Acute Assay for Single-Electrode Bursts, Shafer Lab (AID 2284013). A digest of the protocol:
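Spontaneous network activity of primary rat cortical neurons was recorded extracellularly on microelectrode arrays at 37 C, with 40-min periods before and during exposure to 0.03-40 uM compound on DIV 13 or 15.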

A short description of assay [15]: CCTE_Shafer_MEA_acute_burst_duration_mean: CCTE's Neural Acute Assay for Mean Burst Duration, Shafer Lab (AID 2284014).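 Note: hits are decreases in mean burst duration relative to DMSO controls.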 A digest of the protocol:
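Read-out is the per-well percent change in mean burst duration (first to last spike within a single-electrode burst) between 40-min recordings before and after compound. Cultures were primary rat cortical neurons on MEAs, dosed at 0.03-40 uM on DIV 13 or 15.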

Assay [16] in a line: CCTE_Shafer_MEA_acute_per_burst_spike_number_mean: CCTE's Neural Acute Assay for Average Number of Spikes Per Burst, Shafer Lab (AID 2284015).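 Note: hits are decreases in mean spikes per burst versus baseline.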 A digest of the protocol: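 We recorded spontaneous network firing of rat cortical neurons for 40 min before and 40 min during exposure to compound at 0.03-40 uM, at 37 C. Spikes were detected adaptively at 8x rms noise, and the change in average spikes per burst was fitted against DMSO.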

A short description of assay [17]: CCTE_Shafer_MEA_acute_interburst_interval_mean: CCTE's Neural Acute Assay for Mean Interburst Interval, Shafer Lab (AID 2284016).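 Note: percent change of mean interburst interval versus each well's own pre-dose baseline; curves fitted for decrease in interburst interval relative to DMSO.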 The essentials: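 MEA recording of spontaneous network bursting in primary rat cortical cultures; mean interburst interval was compared before and after a 40-min compound exposure (0.03-40 uM) and expressed as percent change, relative to DMSO.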

Assay [18] in a line: CCTE_Shafer_MEA_acute_burst_percentage_mean: CCTE's Neural Acute Assay for Percentage of Spikes in a Burst, Shafer Lab (AID 2284017).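 For AC50: curve fitted for loss of signal so potency reflects decreased burst percentage.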 A digest of the protocol:
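Compounds were tested at 0.03-40 uM on primary rat cortical neuron networks grown over microelectrodes, with at least three wells per compound. Spontaneous firing was recorded for 40 min before and 40 min after dosing, and the change in burst percentage was computed per well.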

Assay [19] in a line: CCTE_Shafer_MEA_acute_burst_percentage_std: CCTE's Neural Acute Assay for Standard Deviation of Burst Percentage, Shafer Lab (AID 2284018).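 Note: fitted in the negative direction so actives lower burst percentage SD.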 A digest of the protocol:
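Value is percent change from baseline in the across-electrode SD of spikes-in-bursts percentage, wells with >/= 10 active electrodes. Acute 40-min exposure to 0.03-40 uM on DIV 13 or 15 rat cortical cultures, recorded at 37 C after 40-min baseline.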

A short description of assay [20]: CCTE_Shafer_MEA_acute_per_network_burst_spike_number_mean: CCTE's Neural Acute Assay for Average Number of Spikes in a Network Burst, Shafer Lab (AID 2284019). The essentials:
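Read-out is mean spike count per network burst, taken as percent change between a 40-min pre-exposure and a 40-min post-exposure recording per well. Rat primary cortical neurons on MEAs at 37 C, DIV 13 or 15; compounds at 0.03-40 uM.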

Results filed as inconclusive are left out. Calls of active or inactive are those of the source. Rule for the calls, unless noted: active = hit-call score of the fitted dose curve at least 0.9, where 1 is the maximum; inactive = score below 0.9.

Nucleoli Translocation, AR (gene 367), sequence (P10275 whole entry, looked up): as the sequence (P10275 whole entry, looked up, the tested form may be a part) above

For the molecule `CCc1cccc(CC)c1N(COC)C(=O)CCl`, the AC50 in assay [1] is 20.1 µM (active); in assay [3], 12.8 µM (active); in assay [5] it was 36.6 µM (active); in [6], 13.8 µM (active). The result in assay [2], in assay [4], in assay [7], in [8], in assay [9] and in assay [10] was inactive.

For the molecule `N#CSCSC#N`, the AC50 in [1] is 16.5 µM (active); in assay [3], 12.7 µM (active); in assay [5], 32.6 µM (active); in assay [6], 50 µM (active); in assay [8] it was 67.6 µM (active); in assay [13], 92.6 µM (active). The AC50 in assay [17] was 30.5 µM (active); in assay [18], 27 µM (active). Also, the molecule was called inactive in assay [2], in [7], in assay [11], in assay [12], in [9] and in [14]. The outcome in assay [15], in [16], in assay [19] and in assay [20] was inactive.

For the molecule `CON=C(C(=O)OC)c1ccccc1CON=C(C)c1cccc(C(F)(F)F)c1`, the AC50 in [5] was 8.73 µM (active); in [6], 7.03 µM (active); in assay [7] it was 14.8 µM (active); in [11], 0.183 µM (active); in assay [12], 0.183 µM (active); in assay [14] it was 0.191 µM (active). Besides, the AC50 is 0.767 µM (active) in assay [16], 4.19 µM (active) in assay [17] and 1.12 µM (active) in assay [18]. The outcome in assay [8], in assay [9], in assay [15], in assay [19] and in assay [20] was inactive.

As to `C=C(C)[C@H]1Cc2c(ccc3c2O[C@@H]2COc4cc(OC)c(OC)cc4[C@@H]2C3=O)O1`, the AC50 in [1] was 50 µM (active); in assay [5], 0.108 µM (active); in assay [6], 0.0663 µM (active); in assay [7] it was 0.0842 µM (active); in assay [8], 13.3 µM (active); in [11] it was 2.81 µM (active). Also, the values for the AC50 in [12] and in [19] were 2.85 µM (active) and 30.3 µM (active), respectively. Moreover, the molecule was classed as inactive in assay [2], in assay [3], in [4], in [9], in assay [13] and in assay [14]. The molecule was called inactive in assay [15], in assay [16], in assay [17], in assay [18] and in assay [20].

With `CCOP(=O)(NC(C)C)Oc1ccc(SC)c(C)c1` (stereo not given), the result in assay [1], in assay [2], in assay [3], in assay [4], in assay [5] and in assay [7] was inactive. The outcome in assay [8], in assay [9], in [10], in [13], in assay [14] and in assay [15] was inactive. In addition, the molecule was classed as inactive in [16], in [17], in [19] and in assay [20]. The AC50 is 10.2 µM (active) in [11], 10.2 µM (active) in assay [12] and 30.2 µM (active) in assay [18].
